Source: PubChem BioAssay AID686978 (National Center for Advancing Translational Sciences (NCATS), 2013)
Out of some 420,000 compounds screened, about 64,000 (15%) were called active. Not shown: some 27% with an inconclusive outcome. Calls come from the whole dose curve; as a rule, active = well fitted inhibition curve with a large enough effect; inconclusive = small, poorly fitted or top-dose-only effect; inactive = flat fitted curve, though single readings scatter. These entries were drawn from the full list.

test: qHTS for Inhibitors of human tyrosyl-DNA phosphodiesterase 1 (TDP1): qHTS in cells in absence of CPT; settings: DT40 Tdp1-/- hTDP1 cells, no CPT, ATP luminescence, 48 h; activity change, negative = growth inhibition: at 46.2 µM (top of the series); note: nearly all actives have a fitted effect of over 55% in size
Method in brief: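 Readout: luminescence from CellTiter-Glo after 30 min in the dark at RT. Cells: DT40 Tdp1-/- with stable hTDP1, 400/well. Exposure: compounds alone, ≥48 hr, 37 °C.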
% is set by controls: 0 for no effect and ±100 for the full control effect; potency is the fitted concentration of half-maximal effect.

| Structure (SMILES) | activity change, negative = growth inhibition | Potency |
| --- | --- | --- |
| O=C(NC(c1ccccc1)c1ccccc1)N1CCN(CCO)CC1 | -19% (inactive) | – |
| Cc1ccc(-c2nc(=N)sn2Cc2ccccc2)cc1 | – | 4.47 µM (active) |
| CCCCN(C(=O)c1nn(C)c(=O)c2ccccc12)c1c(N)n(CCC)c(=O)[nH]c1=O | 13.9% (inactive) | – |
| O=C(COc1ccccc1)NCc1ccc2c(c1)OCO2 | -28.8% (inactive) | – |
| Cn1c(SCC(=O)N2CCCC2)nnc1-c1ccc2c(c1)OCO2 | 18.9% (inactive) | – |
| Cc1ccc2cccc(OCCCOc3ccccc3CO)c2n1 | – | 23.1 µM (active) |
| Cc1ccc(NC(=O)CSc2nnc(-c3cnccn3)n2Cc2ccco2)cc1C | -12.6% (inactive) | – |
| CCOc1ccc(C(=O)Nc2c3c(nn2-c2ccccc2)CS(=O)(=O)C3)cc1 | -0.524% (inactive) | – |
| COc1cc(CN(C)Cc2nc3cc(C(F)(F)F)ccc3c(=O)[nH]2)ccc1OC(F)F | – | 18.4 µM (active) |
| CCN(CC)Cc1c(C(=O)N/N=C/c2cccc(OCc3ccc(F)cc3)c2)nnn1-c1nonc1N | 17.5% (inactive) | – |
| COc1ccc(-n2nc(C(=O)NCCc3ccc(Cl)cc3)c3c4ccccc4n(C)c3c2=O)cc1Cl | – | 13 µM (active) |
| Cc1ccccc1Nc1nnc(C)c(=O)[nH]1 | -2.18% (inactive) | – |
| CC(C=Cc1ccccc1)=NNS(=O)(=O)c1ccc([N+](=O)[O-])cc1 | -24.8% (inactive) | – |
| CC(/C=C/C1(O)C(C)CC(=O)CC1(C)C)OC1OC(CO)C(O)C(O)C1O (configuration not stated) | -23.3% (inactive) | – |
| Cc1ccc(C(=O)N/C(=C/c2cccs2)C(=O)N2CCCCC2)cc1 | -18.2% (inactive) | – |
| NC(=O)CSC1=Nc2ccccc2C2=NC(CCC(=O)NCc3ccc(F)cc3)C(=O)N12 (configuration not stated) | -4.51% (inactive) | – |
| Cn1c(SCC(=O)N2CCCC2)nnc1-c1cccs1 | -2.82% (inactive) | – |
| O=C(COc1cccnc1[N+](=O)[O-])Nc1ccc(Cl)cc1F | -10.4% (inactive) | – |
| Cc1cc(NC(=O)COC(=O)c2ccc(F)c(S(=O)(=O)N3CCOCC3)c2)no1 | 0.35% (inactive) | – |
| COc1ccc(C2CC(=O)NC(=O)C2)cc1 | -0.287% (inactive) | – |
| CN1CCN(C(CNC(=O)c2ccccc2F)c2ccc3c(c2)OCO3)CC1 (configuration not stated) | 3.73% (inactive) | – |
| CCOC(=O)N1CCN(C(=O)CSc2nc(=O)n3cccc(C)c3n2)CC1 | 13.5% (inactive) | – |
| COc1ccc(C(=O)OCC(=O)c2ccc(C)c(S(=O)(=O)N3CCOCC3)c2)cc1OC | – | 11.6 µM (active) |

| Structure (SMILES) | activity change, negative = growth inhibition | Potency |
| --- | --- | --- |
| O=S(=O)(c1ccccc1)N1CCC2(CC1)CN(Cc1nccs1)C2 | -16.2% (inactive) | – |
| CCCCNc1c(-c2cccc(Sc3ccc(OC)cc3)c2)nc2ccccn12 | – | 20.6 µM (active) |
| CC(NS(=O)(=O)c1ccc(Cl)cc1)C(=O)Nc1ccc2c(c1)OCCO2 (configuration not stated) | -7.09% (inactive) | – |
| CC1C(=O)Nc2ccccc2N1C(=O)c1c(F)cccc1F (configuration not stated) | -18.1% (inactive) | – |
| C/C(=N\NC(=O)CC(C)C)c1c(C(F)(F)F)[nH]n(-c2nc3ccccc3s2)c1=O | -8.53% (inactive) | – |
| COCCn1c(SC(C)C(=O)NC2CC2)nnc1-c1cccc(C)c1 (configuration not stated) | -19.5% (inactive) | – |
| O=C(CN1CCCSc2ccccc21)N1CCN(S(=O)(=O)c2ccccc2)CC1 | -21.5% (inactive) | – |
| COc1ccc(-c2csc(C(O)c3cccc(Cl)c3)n2)cn1 (configuration not stated) | – | 20.6 µM (active) |
| CCOCCCN(C(=O)Cn1nnc(-c2ccc(OC)c(OC)c2)n1)C(CC)C(=O)NC1CCCC1 (configuration not stated) | -19.6% (inactive) | – |
| COc1ccc(Nc2ccc([N+](=O)[O-])cn2)cn1 | -0.0035% (inactive) | – |
| O=S1(=O)CC(N2CCSCC2)CN1Cc1cn(Cc2cccc(Cl)c2)nn1 (configuration not stated) | -18.3% (inactive) | – |
| Cc1ccc(CNC(=O)c2c(-c3ccccc3)noc2C)cc1 | -4.56% (inactive) | – |
| COc1ccccc1NC(=O)N(O)C1(C#N)CCCCC1 | -4.03% (inactive) | – |
| O=C(NC1(C(F)(F)F)NC(=O)N(C2CCCCC2)C1=O)c1ccco1 (configuration not stated) | -3.09% (inactive) | – |
| CCC(=O)Nc1ccccc1-c1nc2ccccc2n(CC(=O)Nc2ccc(C)c(C)c2)c1=O | -29% (inactive) | – |
| Cc1ccc(-c2ccnc3nc(Sc4ncc(C(F)(F)F)cc4Cl)nn23)cc1 | -13.8% (inactive) | – |
| Cc1nn(-c2ccccc2)c2c1C(=O)NC(=O)C(C)(C)C2 | -19.3% (inactive) | – |
| O=C1NC(c2ccccc2)Oc2ccccc21 (configuration not stated) | -0.613% (inactive) | – |
| O=C(NCCCN1CCCCC1)c1ccc2c(c1)NC(=O)C(N1CCOCC1)S2 (configuration not stated) | -5.19% (inactive) | – |
| O=C(CCn1ccc([N+](=O)[O-])n1)Nc1nccs1 | -0.635% (inactive) | – |
| Cc1cc(C)c(C(=O)CSc2nc(C)cc(=O)[nH]2)c(C)c1 | -5.13% (inactive) | – |
| O=C(Nc1cccc2c1CCCC2)c1ccc(F)cc1 | -28.2% (inactive) | – |
| CC(=O)c1cccc(-c2cnc3c(NC=O)cc(-c4ccc(N(C)C)cc4)cn23)c1 | – | 8.2 µM (active) |

| Structure (SMILES) | activity change, negative = growth inhibition | Potency |
| --- | --- | --- |
| O=C(CSc1nnc(-c2ccncc2)o1)Nc1cccc(Cl)c1 | -5.19% (inactive) | – |
| CN1C(=O)/C(=C/c2ccc(C(=O)NC3CCCC3)cc2)Oc2ccccc21 | – | 10.3 µM (active) |
| COc1ccc(NC(=O)CCNC(=O)Cn2ccc3ccccc3c2=O)c(OC)c1 | -7.11% (inactive) | – |
| CCOC(=O)CNc1nc(Cl)nc(Nc2ccc(OC)cc2OC)n1 | -24.2% (inactive) | – |
| CCOc1ccc(-n2c(C)nc3c(cnn3-c3ccc(C)cc3)c2=O)cc1 | – | 5.8 µM (active) |
| O=C(C1CCN(C2CCN(Cc3ccc4cc(F)ccc4n3)CC2)CC1)N1CCCC1 | -18.6% (inactive) | – |
| COc1ccc(-n2c(CNC(=O)c3cc(C(F)(F)F)ccc3Cl)nnc2SC)cc1 | -15.9% (inactive) | – |
| C=CCn1c(Cn2nnc3ccccc32)nnc1SCC(=O)N/N=C/c1cc(Br)cc(OC)c1O | -12.7% (inactive) | – |
| COC(=O)c1ccc2c(c1)S(=O)(=O)NC(=NCCCN1CCOCC1)S2 | -1.67% (inactive) | – |
| CC(=O)c1cccc(-c2cnc3c(NC=O)cc(-c4ccc(N5CCN(C)CC5)cc4)cn23)c1 | – | 16.4 µM (active) |
| CC(C)CC(CO)N1CCN(C(=O)c2ccc(Cl)cc2Cl)CCC1=O (configuration not stated) | -11.6% (inactive) | – |
| O=C(C1CCCN(S(=O)(=O)c2ccc([N+](=O)[O-])cc2)C1)N1CCCCC1 (configuration not stated) | – | 16.4 µM (active) |
| Cc1cc(C(=O)Nc2cccc(C(F)(F)F)c2)c2c(C)nn(-c3cccc(F)c3)c2n1 | – | 23.1 µM (active) |
| Cc1ccc(CSCC2Nc3ccc(C(=O)N4CCN(c5ccc(F)cc5)CC4)cc3NC2=O)cc1 (configuration not stated) | – | 16.4 µM (active) |
| CCOc1cc(/C=N/NC(=O)c2ccc(CSc3nncn3C)cc2)ccc1OCC(=O)N1CCOCC1 | 13.3% (inactive) | – |
| CCOC(=O)c1c(N)nn(C(=O)c2ccccc2)c1-c1ccccc1 | 8.93% (inactive) | – |
| O=[N+]([O-])c1ccc(F)cc1Oc1nc(-c2cccnc2)nc2ccccc12 | – | 18.4 µM (active) |
| Cc1ccc(CN2CCN(c3ncccn3)CC2)c(C)c1 | -19.4% (inactive) | – |
| Cc1ccc(NC(=O)COc2ccc(/C=C3/NC(=O)NC3=O)cc2)cc1 | -8.92% (inactive) | – |
| COc1cc([N+](=O)[O-])ccc1NC(=O)CN1CCCC1 | 1.19% (inactive) | – |
| CC(=O)Nc1ccc(S(=O)(=O)N2CCC(NC(=O)c3ccccc3)CC2)cc1 | -9.1% (inactive) | – |
